Measured values published in the supplement of paper PMC5662767.
Structures can show the parent of a compound that is named as a salt.

Test system: Drosophila S2 cl14 SmoIP sensor cells
Assay: normalized SmoIP GFP fluorescence (untreated unstimulated = 0%, untreated Hh-stimulated = 100%); higher = more Smo activation sensor fluorescence
Settings: compound concentration: 2 uM, 24 h
[1] = stimulation: Hh conditioned medium (+Hh)
[2] = stimulation: mock conditioned medium (-Hh)
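Also: flow cytometry read-out as median GFP intensity of gated cells, compounds added 30 min before Hh-conditioned or mock medium, mock-treated cells serving as unstimulated baseline.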

SMILES	normalized SmoIP GFP fluorescence [1]	normalized SmoIP GFP fluorescence [2]
CC(=O)[C@H]1CC[C@H]2[C@@H]3CC=C4C[C@@H](O)CC[C@]4(C)[C@H]3CC[C@]12C [pregnenolone]	116%	8.09%
CCC[C@H](NC(=O)/C(C#N)=C/c1cccc(Br)n1)c1ccccc1	114%	15.7%
C=CC(=O)Nc1cccc(Nc2nc(Nc3ccc(OCCOC)cc3)ncc2F)c1	116%	-2.31%
Cc1nnc(C(C)C)n1C1C[C@H]2CC[C@@H](C1)N2CC[C@H](NC(=O)C1CCC(F)(F)CC1)c1ccccc1 (stereo in doubt) [Maraviroc]	122%	-13.4%
Clc1ccc2c(c1)CCc1cccnc1C2=C1CCNCC1 [desloratadine]	109%	1.21%
Cc1c(CN2CCN(C(=O)[C@H](C)O)CC2)sc2c(N3CCOCC3)nc(-c3cnc(N)nc3)nc12	69.8%	-4.35%
CN(C)C(=O)c1cc2cnc(Nc3ccc(N4CCNCC4)cn3)nc2n1C1CCCC1	98.3%	-0.265%
CNC(=O)c1ccc(C)c(-n2c(C)cc(OCc3ccc(F)cc3F)c(Br)c2=O)c1	130%	-8.41%
O=C1NC(=O)/C(=C/c2ccc3c(c2)OC(F)(F)O3)S1	114%	7.01%
O=[N+]([O-])c1ccc2c(c1)S(=O)(=O)C=C2 [stattic]	116%	-1.74%
Cn1cc(-c2ccc3ncc(Cc4ccc5ncccc5c4)n3n2)cn1	123%	-6.97%
CC(C)C[C@H](NC(=O)[C@H](CCc1ccccc1)NC(=O)CN1CCOCC1)C(=O)N[C@@H](Cc1ccccc1)C(=O)N[C@@H](CC(C)C)C(=O)[C@@]1(C)CO1 [carfilzomib-pr-171]	80.7%	5.7%
COCC(=O)NC/C=C/c1ccc2ncnc(Nc3ccc(Oc4ccc(C)nc4)c(C)c3)c2c1	71.1%	2.43%
COc1ccc(CC(C)NCC(O)c2ccc(O)c(NC=O)c2)cc1 (stereo unspecified) [formoterol-hemifumarate]	129%	-8.77%
Cc1cc2c(F)c(Oc3ncnn4cc(OC[C@@H](C)O)c(C)c34)ccc2[nH]1 [Brivanib]	97.5%	0.489%
CCCc1cc(C)[nH]c(=O)c1CNC(=O)c1cc(-c2ccc(N3CCN(C(C)C)CC3)nc2)cc2c1cnn2C(C)C	116%	5.7%
CC(C)CC(=O)Nc1n[nH]c2c1CN(C(=O)C1CCN(C)CC1)C2(C)C	41.2%	20.1%

SMILES	normalized SmoIP GFP fluorescence [1]	normalized SmoIP GFP fluorescence [2]
Cn1cnc2c(F)c(Nc3ccc(Br)cc3F)c(C(=O)NOCCO)cc21	138%	23%
CCCC(CCC)C(=O)O [Sodium-valproate]	110%	-4.68%
C[C@H](NC(=O)Cc1cc(F)cc(F)c1)C(=O)N[C@H](C(=O)OC(C)(C)C)c1ccccc1	146%	4.93%
CC(C)c1cc(C(=O)N2Cc3ccc(CN4CCN(C)CC4)cc3C2)c(O)cc1O	107%	13.8%
CN(C)[C@@H](CCOc1cccc2ccccc12)c1ccccc1 [Dapoxetine-hydrochloride(Priligy)]	115%	-13.2%
N#Cc1cc(CN2CCC(Nc3ncnc4sc(Cl)cc34)CC2)ccc1F	129%	-12.6%
Cc1c(-c2ccccc2)oc2c(C(=O)OCCN3CCCCC3)cccc2c1=O [flavoxate-hcl]	106%	0.474%
COc1ccccc1N1CCN(CCN(C(=O)C2CCCCC2)c2ccccn2)CC1	125%	7.01%
CCc1cccc2c3c([nH]c12)C(CC)(CC(=O)O)OCC3 (stereo unspecified) [Etodolac]	104%	-3.17%
CCOc1ccc(NC(C)=O)cc1 [phenacetin]	131%	9.08%
O=C(Nc1cccc(Cl)c1)c1ccccn1	105%	-2.93%
CC[C@H]1OC(=O)[C@H](C)[C@@H](O[C@H]2C[C@@](C)(OC)[C@@H](O)[C@H](C)O2)[C@H](C)[C@@H](O[C@@H]2O[C@H](C)C[C@H](N(C)C)[C@H]2O)[C@](C)(OC)C[C@@H](C)C(=O)[C@H](C)[C@@H](O)[C@]1(C)O [clarithromycin]	147%	-6.97%
N[C@H]1C[C@@H]1c1ccc(-c2cccc(O)c2)cc1	102%	-4.81%
Nc1nccc(Oc2ccc(NC(=O)c3c[nH]cc(-c4ccc(F)cc4)c3=O)cc2F)c1Cl	88.3%	-6.34%
CCOC(=O)[C@H](CCc1ccccc1)N[C@H]1CCCN2CCC[C@H](C(=O)O)N2C1=O [cilazapril-monohydrate-inhibace]	111%	6.28%
COc1ccc([C@H]2CNC(=O)C2)cc1OC1CCCC1 [sRolipram]	102%	-4.08%
